Values without a mark were called inactive. Inconclusive results are not listed. The source made the active and inactive calls. Unless noted, calls follow the shape of the dose curve; as a rule, active = well fitted curve in the direction sought with a large enough effect in the repeat runs; inconclusive = weak or mixed curves; inactive = no such curve, though single readings can be large; an effect the other way counts as inactive or inconclusive.

The values that follow come from PubChem BioAssay (Tox21).

Assay [1] can be described thus: qHTS assay to test for compound auto fluorescence at 535 nm (green) in HEK293 cells (AID 720680). For orientation: In qHTS, concentration-response curves come from the screen itself.
Assay [2] can be described thus: qHTS assay to test for compound auto fluorescence at 460 nm (blue) in HEK293 cell free culture (AID 720681). Put shortly:
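Blue fluorescence (Ex 405/Em 460 nm, triamterene-equivalent) was read immediately after pin transfer of compound or DMSO into medium (DMEM, 10% FBS) without cells.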

Assay [3] in a line: qHTS assay to test for compound auto fluorescence at 535 nm (green) in HEK293 cell free culture (AID 720682). The gist of the method:
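Each library compound, or DMSO control, is added by pintool to medium alone, comprising DMEM and 10% FBS. Emission at 535 nm following 485 nm excitation is quantified against fluorescein.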

Assay [4] in a line: qHTS assay to test for compound auto fluorescence at 590 nm (red) in HEK293 cell free culture (AID 720683). The gist of the method:
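Red-channel autofluorescence of compounds in culture medium (DMEM, 10% FBS), no cells, measured at 540/590 nm. Rose Bengal sodium is the reference fluorophore for equivalence.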

Assay [5] in a line: qHTS assay to test for compound auto fluorescence at 590 nm (red) in HepG2 cell free culture (AID 720684). The gist of the method:
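Cell-free; medium MEM + 10% FBS; compound or DMSO added by pintool; read Ex 540/Em 590 nm; Rose Bengal sodium as red reference fluorophore.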

Assay [6] in a line: qHTS assay to test for compound auto fluorescence at 460 nm (blue) in HepG2 cell free culture (AID 720685). The gist of the method:
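Cell-free plates of MEM plus 10% FBS received 23 nL compound or DMSO vehicle; blue-channel (405/460 nm) intensity scored against triamterene as reference fluorophore.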

A short description of assay [7]: qHTS assay to test for compound auto fluorescence at 535 nm (green) in HepG2 cell free culture (AID 720686).
A short description of assay [8]: qHTS assay to test for compound auto fluorescence at 460 nm (blue) in HepG2 cells (AID 720687). The gist of the method:
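Blue-channel autofluorescence (Ex/Em 405/460 nm, triamterene-equivalent) was measured after 1 hr compound exposure at 37 C, 5% CO2. Cells were HepG2, plated overnight at 37 C in MEM plus 10% FBS.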

The target of assay [9] is Glucocorticoid receptor (Homo sapiens) (UniProt P04150). The assay can be described thus: qHTS assay to identify small molecule agonists of the glucocorticoid receptor (GR) signaling pathway (AID 720691; active = well fitted activation curve with a large enough effect in the signal ratio in the repeat runs, not every such curve was filed as active; the % refers to the signal ratio). Put shortly: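 Cells: GR-bla HeLa, endogenous GR with stably integrated GRE-beta-lactamase reporter. Treatment 18 h, 37 C, compounds delivered in DMSO. Detection via LiveBLAzer B/G FRET substrate, 2 h RT, fluorescence intensity.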

Assay [10] has the same target. The assay can be described thus: qHTS assay to identify small molecule antagonists of the glucocorticoid receptor (GR) signaling pathway (AID 720692; active = well fitted inhibition curve with a large enough effect in the signal ratio in the repeat runs, not every such curve was filed as active; the % refers to the signal ratio). The gist of the method: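 Quantitative HTS in antagonist format: HeLa cells expressing endogenous GR and a stably integrated GRE-bla reporter, stimulated with 5 nM dexamethasone (final) alongside test compounds for 18 h.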

Assay [11] is described as follows: qHTS assay to identify small molecule antagonists of the glucocorticoid receptor (GR) signaling pathway - cell viability counter screen (AID 720693). Also: nearly all actives have a fitted effect of over 55% in size.
Assay [12] is described as follows: qHTS assay for identifying genotoxic compounds that show differential cytotoxicity against isogenic chicken DT40 cell lines with known DNA damage response pathways - Rev3 mutant cell line (AID 743014). Also: nearly all actives have a fitted effect of over 55% in size.
Assay [13] is described as follows: qHTS assay for identifying genotoxic compounds that show differential cytotoxicity against isogenic chicken DT40 cell lines with known DNA damage response pathways - Rad54/Ku70 mutant cell line (AID 743015). Also: nearly all actives have a fitted effect of over 60% in size.
Assay [14] in a line: qHTS assay to identify small molecule antagonists of the androgen receptor (AR) signaling pathway - cell viability counter screen (AID 743033; also: nearly all actives have a fitted effect of over 45% in size).
Assay [15] in a line: qHTS assay to identify small molecule antagonists of the androgen receptor (AR) signaling pathway using the MDA cell line - cell viability counter screen (AID 743041; also: nearly all actives have a fitted effect of over 45% in size). The gist of the method: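 Viability read by CellTiter-Fluor fluorescence in the same wells as the antagonist screen, added after 15.5 h of a 16 h, 37C exposure. Human breast carcinoma MDA-kb2 AR-luc cells, compounds co-dosed with agonist R1881.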

Assay [16] can be described thus: qHTS assay for identifying genotoxic compounds that show differential cytotoxicity against isogenic chicken DT40 cell lines with known DNA damage response pathways - wild type cell line (AID 743012). Also: nearly all actives have a fitted effect of over 60% in size. Also: potency is read from the fitted curve at half-maximal effect. The gist of the method:
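Luminescent ATP viability signal (CellTiter-Glo, 30 min RT) recorded after wild type DT40 cells were incubated with compounds for 40 h at 37 C/5% CO2.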

Assay [17] concerns the target Androgen receptor (Homo sapiens) (UniProt P10275). Description: qHTS assay to identify small molecule agonists of the androgen receptor (AR) signaling pathway (AID 743036; active = well fitted activation curve with a large enough effect in the signal ratio in the repeat runs, with a control signal flat, not every such curve was filed as active; the % refers to the signal ratio). Put shortly:
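Following a 4 h settling period, AR-UAS-bla HEK293 cells were dosed with compounds for 16 h at 37C. A 2 h room-temperature incubation with LiveBLAzer B/G FRET substrate preceded the fluorescence measurement.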

The target is the same in assay [18]. Description: qHTS assay to identify small molecule agonists of the androgen receptor (AR) signaling pathway using the MDA cell line (AID 743040; also: nearly all actives have a fitted effect of over 20% in size). The gist of the method: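 Luciferase agonist assay: 16 h compound exposure at 37C without CO2 in MDA-kb2 AR-luc cells, whose MMTV promoter responds to both AR and GR. Luminescence measured after 30 min room-temperature incubation with ONE-Glo.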

Assay [19] has the same target. Description: qHTS assay to identify small molecule antagonists of the androgen receptor (AR) signaling pathway using the MDA cell line (AID 743042; also: nearly all actives have a fitted effect of over 55% in size). Put shortly:
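Antagonist mode: compounds plus R1881 agonist added to MDA-kb2 AR-luc cells, incubated 16 h at 37C. Luciferase reporter luminescence quantified, with multiplexed CellTiter-Fluor readout for cell viability.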
% is scaled to controls: 0 for no effect and ±100 for the full control effect.

Chain of Androgen receptor (Homo sapiens) (P10275 whole entry, looked up): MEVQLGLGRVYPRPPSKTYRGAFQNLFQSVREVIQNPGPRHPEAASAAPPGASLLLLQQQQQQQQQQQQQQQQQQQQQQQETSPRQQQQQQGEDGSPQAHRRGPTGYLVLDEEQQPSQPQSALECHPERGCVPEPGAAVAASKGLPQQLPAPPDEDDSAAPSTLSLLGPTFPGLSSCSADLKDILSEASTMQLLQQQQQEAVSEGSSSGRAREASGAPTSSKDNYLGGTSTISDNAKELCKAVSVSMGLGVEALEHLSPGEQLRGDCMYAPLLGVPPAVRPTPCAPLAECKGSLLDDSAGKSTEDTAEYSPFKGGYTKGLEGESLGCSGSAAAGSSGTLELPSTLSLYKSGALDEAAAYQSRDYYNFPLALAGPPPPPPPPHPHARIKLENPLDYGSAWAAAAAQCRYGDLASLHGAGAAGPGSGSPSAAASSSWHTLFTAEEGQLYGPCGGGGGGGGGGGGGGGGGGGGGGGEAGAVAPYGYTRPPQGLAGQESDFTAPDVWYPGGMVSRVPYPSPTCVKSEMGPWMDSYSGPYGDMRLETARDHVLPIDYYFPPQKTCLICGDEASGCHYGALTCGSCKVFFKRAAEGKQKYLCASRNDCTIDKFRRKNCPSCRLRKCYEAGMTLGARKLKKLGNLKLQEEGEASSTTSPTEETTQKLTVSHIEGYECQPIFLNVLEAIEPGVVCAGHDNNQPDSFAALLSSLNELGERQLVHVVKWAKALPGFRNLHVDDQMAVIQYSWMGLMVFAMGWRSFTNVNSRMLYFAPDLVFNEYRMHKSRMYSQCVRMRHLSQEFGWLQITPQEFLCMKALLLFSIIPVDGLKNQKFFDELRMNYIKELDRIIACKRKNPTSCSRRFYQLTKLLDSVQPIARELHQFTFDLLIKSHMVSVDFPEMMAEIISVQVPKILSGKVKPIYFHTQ
Chain of Glucocorticoid receptor (Homo sapiens) (P04150 whole entry, looked up): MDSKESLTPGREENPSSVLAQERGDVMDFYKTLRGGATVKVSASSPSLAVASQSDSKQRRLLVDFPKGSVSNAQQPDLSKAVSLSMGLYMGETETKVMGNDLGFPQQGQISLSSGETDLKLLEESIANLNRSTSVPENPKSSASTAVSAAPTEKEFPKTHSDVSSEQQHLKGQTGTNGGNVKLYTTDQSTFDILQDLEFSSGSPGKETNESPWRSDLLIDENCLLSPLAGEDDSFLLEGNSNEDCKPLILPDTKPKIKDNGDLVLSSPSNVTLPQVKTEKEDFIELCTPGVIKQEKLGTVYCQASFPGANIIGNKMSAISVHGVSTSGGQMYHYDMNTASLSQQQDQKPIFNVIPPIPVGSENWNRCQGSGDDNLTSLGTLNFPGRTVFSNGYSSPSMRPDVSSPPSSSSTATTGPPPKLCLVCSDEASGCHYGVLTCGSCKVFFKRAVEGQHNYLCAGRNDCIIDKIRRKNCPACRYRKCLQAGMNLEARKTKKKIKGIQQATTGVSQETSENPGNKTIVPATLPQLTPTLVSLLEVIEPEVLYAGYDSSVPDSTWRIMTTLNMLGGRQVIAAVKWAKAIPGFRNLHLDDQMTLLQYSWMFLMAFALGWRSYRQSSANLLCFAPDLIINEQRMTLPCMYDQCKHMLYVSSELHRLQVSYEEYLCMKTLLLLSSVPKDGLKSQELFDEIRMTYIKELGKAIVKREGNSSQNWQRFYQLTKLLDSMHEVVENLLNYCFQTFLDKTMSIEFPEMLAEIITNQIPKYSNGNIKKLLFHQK

For `O=C(NCO)NCO`, the compound was called inactive in assay [1], in assay [2], in assay [3], in assay [4], in [5] and in [6]. Besides, the outcome in assay [7], in assay [8] and in assay [9] was inactive. Also, the Potency result in assay [10], in [11], in assay [12], in assay [13], in [14] and in [15] was “inactive” in each case.

In the case of `CCC(Cl)[N+](=O)[O-]` (stereo not given), the call in [1], in assay [2], in [3], in assay [4], in [5] and in assay [6] was inactive. The compound was called inactive in assay [7], in assay [8] and in assay [9]. The Potency entry in assay [10], in [11], in [16], in assay [12], in [13] and in [14] was “inactive” in each case. In addition, in assay [15], the Potency entry was “inactive”.

As to `N#CC(O)c1ccccc1` (stereo not given), the outcome in [1], in assay [2], in assay [3], in assay [4], in assay [5] and in assay [6] was inactive. Besides, the result in assay [7], in [8] and in assay [9] was inactive. The Potency entry in assay [10], in assay [11], in assay [12], in [13], in assay [14] and in assay [15] was “inactive” each time.

Turning to `COc1ccc2c(c1OC)CN1CCc3cc4c(cc3C1C2)OCO4` (stereo not given), the fluorescence, % of fluorescein in assay [1] is -0.0571% [at 18.6 µM]. In addition, the fluorescence, % of fluorescent control in assay [2] was 0.288% [at 18.6 µM]; in [4] it was 0.155% [at 18.6 µM]; in [6], -0.0388% [at 18.6 µM]; in [8] it was 0.229% [at 18.6 µM]. In addition, the activity change in [3] is -0.0423% [at 18.6 µM]. Further, the fluorescence, % of Rose Bengal in assay [5] was -0.268% [at 18.6 µM]. Besides, the fluorescence, % of fluorescein control in assay [7] was 0.0175% [at 18.6 µM]. Also, the result in [9], in assay [17] and in [19] was inactive. In addition, the Potency entry in assay [10], in assay [11], in assay [14], in assay [18] and in assay [15] was “inactive” throughout. In addition, the Potency in assay [16] was 11.4 µM (active).

In the case of `C=CC1CC=CCC1` (stereo not given), the compound was called inactive in assay [1], in assay [2], in [3], in assay [4], in [5] and in [6]. The call in assay [7], in assay [8] and in assay [9] was inactive. Besides, the Potency entry in assay [10], in assay [11], in assay [16], in assay [12], in [13] and in assay [15] was “inactive” in each case.

Take `O=c1oc2ccccc2c(O)c1C1CCCc2ccccc21` (stereo not given): the outcome in [1], in [2], in assay [3], in assay [4], in assay [5] and in [6] was inactive. The compound was classed as inactive in [7], in assay [8] and in assay [9]. Also, the Potency entry in assay [10], in assay [11], in assay [16], in [12], in [13] and in assay [14] was “inactive” in each case. Moreover, in assay [15], the Potency result is “inactive”.

For the compound `CCCCc1c(C)nc(NCC)[nH]c1=O`, the compound was called inactive in assay [1], in [2], in assay [3], in [4], in [5] and in assay [6]. Further, the compound was called inactive in assay [7], in assay [8] and in assay [9]. The Potency result in assay [10], in [11], in assay [16], in assay [12], in [13] and in [14] was “inactive” in each case. Also, in assay [15], the Potency entry is “inactive”.

Regarding `COc1cc(C[C@@H](C)N)c(OC)cc1C`, the compound was called inactive in assay [1], in assay [2], in assay [3], in assay [4], in [5] and in assay [6]. Further, the compound was called inactive in assay [7], in assay [8] and in assay [9]. The Potency result in [10], in assay [11], in [12], in assay [13], in [14] and in assay [15] was “inactive” in each case.
